Inconclusive results are not listed. Active and inactive are the calls of the source. Unless noted, calls come from the whole dose curve; as a rule, active = well fitted curve in the direction sought with a large enough effect in the repeat runs; inconclusive = weak or mixed curves; inactive = no such curve, though single readings can be large; an effect the other way counts as inactive or inconclusive.
Experiments:
[1] = molecular target: Progesterone receptor (Homo sapiens) (UniProt P06401); test: qHTS assay to identify small molecule antagonists of the progesterone receptor (PR) signaling pathway (AID 1346795; active = well fitted inhibition curve with a large enough effect in the signal ratio in the repeat runs, not every such curve was filed as active; the % refers to the signal ratio; note: potency is the fitted concentration of half-maximal effect)
Outline: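 HEK293T PR-UAS-bla reporter cells in charcoal-stripped serum (2%) received compound after a 6 hr settling period, followed by R5020 agonist at 1 nM final; 16 hr incubation preceded the FRET substrate step and fluorescence measurement.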

[2] = qHTS assay to identify small molecule antagonists of the progesterone receptor (PR) signaling pathway - cell viability counter screen (AID 1346798); note: series mostly up to about 92 µM; nearly all actives have a fitted effect of over 50% in size
Outline: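 Same-well multiplex: after 16 hr at 37C with compound and R5020 stimulation, HEK293T cells carrying a UAS-bla reporter received LiveBLAzer substrate (2 hr RT), then CellTiter-Glo (30 min RT) for luminescent viability.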

[3] = qHTS assay to identify small molecule agonists of the progesterone receptor (PR) signaling pathway - cell viability counter screen (AID 1346799; calls by dose curve; note: nearly all actives have a fitted effect of over 45% in size)
Outline: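 Counter screen for cytotoxicity: compound-treated PR-UAS-bla HEK293T cells (16 hr, 37C, 5% CO2) were assayed with CellTiter-Glo, luminescence measured after 30 min at room temperature.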

[4] = qHTS assay to identify small molecule antagonists of the TGF-beta/Smad signaling pathway - cell viability counter screen (AID 1346824); note: nearly all actives have a fitted effect of over 50% in size
Outline: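 SBE-bla HEK 293T cells were plated overnight at 37 C, then given compounds in DMSO plus TGF-beta1 (added as 0.25 ng/mL solution) for 5 hr. After the bla read, CellTiter-Glo was added to the same wells and luminescence read after 30 min at room temperature.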

[5] = qHTS assay to identify small molecule agonists of the TGF-beta/Smad signaling pathway - cell viability counter screen (AID 1346829); note: top concentration of the series differs between compounds; nearly all actives have a fitted effect of over 45% in size
Outline: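 Compound-treated SBE-bla HEK 293T cells (5 hr, 37 C) were assessed for viability with CellTiter-Glo in parallel with the reporter read.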

[6] = qHTS assay to identify small molecule agonists of the TGF-beta/Smad signaling pathway (AID 1346859; active = well fitted activation curve with a large enough effect in the signal ratio in the repeat runs, not every such curve was filed as active; the % refers to the signal ratio; note: series mostly up to about 77 µM)
Outline: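 Smad-responsive beta-lactamase reporter cells (HEK 293T) received compounds from DMSO stocks after overnight attachment, were incubated 5 hr, then treated 2 hr with FRET substrate before dual-emission fluorescence measurement (405 nm excitation).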

[7] = molecular target: Thyrotropin-releasing hormone receptor (Homo sapiens) (UniProt P34981); test: qHTS assay to identify small molecule antagonists of the thyrotropin-releasing hormone receptor (TRHR) signaling pathway (AID 1346877; active = well fitted inhibition curve with a large enough effect in the repeat runs, not every such curve was filed as active; note: series mostly up to about 51 µM)
Outline: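 Antagonist mode: after a 5 min room-temperature compound exposure, cells were stimulated with 1 nM (final) TRH. Dye-loaded TRHR-HEK293 cells were used, and calcium-dependent fluorescence was followed for 3 min, with 15-point titrations run in triplicate.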

[8] = molecular target: Thyrotropin-releasing hormone receptor (Homo sapiens) (UniProt P34981); test: qHTS assay to identify small molecule agonists of the thyrotropin-releasing hormone receptor (TRHR) signaling pathway (AID 1346891; calls by dose curve;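 note: HEK293 cells expressing TRHR with calcium dye readout; series mostly up to about 58 µM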)
Outline: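 Agonist-mode calcium mobilisation screen: TRHR-transfected HEK293 cells cultured overnight (18 h), dye-loaded for 2 h at 37 °C, exposed to compounds, and monitored by fluorescence for 3 min.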

[9] = Human pregnane X receptor (PXR) small molecule agonists, qHTS cell viability counter screen (AID 1346977); note: nearly all actives have a fitted effect of over 50% in size
Outline: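 Measures live-cell protease fluorescence (CellTiter-Fluor) in PXR-Luc HepG2 cells treated 24hr with compounds at 37C. Cells had 5hr to attach before pin transfer of DMSO solutions.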

[10] = Caspase-3/7 induction in HepG2 cells by small molecules, qHTS assay (AID 1346978); note: nearly all actives have a fitted effect of over 15% in size
Outline: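 Wild-type HepG2 cells (2,000/well) were settled 5 h at 37 C, 5% CO2, then exposed to compounds in DMSO for 17 h. Caspase-3/7 activity was read by luminescence 30 min after adding Caspase-Glo 3/7 reagent at room temperature.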

[11] = Caspase-3/7 induction in CHO-K1 cells by small molecules, qHTS cell viability counter screen (AID 1346979); note: nearly all actives have a fitted effect of over 35% in size; note: potency is the fitted concentration of half-maximal effect
Outline: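 In the same wells as the caspase read, viability of compound-treated wild-type CHO-K1 cells was assessed using CellTiter-Fluor, added after 16hr at 37C and measured by fluorescence following 1hr further incubation.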

[12] = Caspase-3/7 induction in CHO-K1 cells by small molecules, qHTS assay (AID 1346980); note: nearly all actives have a fitted effect of over 15% in size
Outline: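 Wild-type cells were seeded at 1,500 per well and settled 5 hr at 37 C, 5% CO2, then exposed to DMSO-dissolved compounds for 17 hr. Caspase-Glo 3/7 reagent was added, and luminescence was read after 30min at room temperature.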

[13] = Caspase-3/7 induction in HepG2 cells by small molecules, qHTS cell viability counter screen (AID 1346981); note: series mostly up to about 92 µM; nearly all actives have a fitted effect of over 30% in size
Outline: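 CellTiter-Fluor fluorescence measured viability in the same wells used for Caspase-Glo 3/7. HepG2 (wild type) at 2,000 cells/well were pre-incubated 5 hr, dosed, and given reagent at 16 hr, with 1 hr further at 37C.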

[14] = molecular target: Cytochrome P450 2D6 (Homo sapiens) (UniProt P10635); test: Cytochrome P450 Family 2 Subfamily D Member 6 (CYP2D6) small molecule antagonists: luciferase reporter qHTS assay (AID 1671196); note: series mostly up to about 120 µM; nearly all actives have a fitted effect of over 50% in size
Outline: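 CYP2D6 activity was followed as luminescence from its luciferin product after a 1 h NADPH-driven reaction at room temperature. Enzyme-substrate mix and compound were pre-incubated for 10 min, and the signal was read 20 min after adding detection reagent.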

[15] = molecular target: Cytochrome P450 2C19 (Homo sapiens) (UniProt P33261); test: Cytochrome P450 Family 2 Subfamily C Member 19 (CYP2C19) small molecule antagonists: luciferase reporter qHTS assay (AID 1671197); note: nearly all actives have a fitted effect of over 65% in size; note: potency is the fitted concentration of half-maximal effect; for activity change, negative = inhibition: series mostly up to about 120 µM
Outline: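 P450-Glo CYP2C19 screening system; proluciferin substrate; DMSO compound stocks; 10 min RT preincubation; NADPH regeneration, 1 h at 37C; luciferin detection reagent, 20 min RT; luminescence as RLU.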

[16] = molecular target: Nuclear receptor subfamily 1 group I member 2 (Rattus norvegicus) (UniProt Q9R1A7); test: Rat pregnane X receptor (rPXR) activation by small molecules, qHTS assay (AID 1346983); conditions: rPXR luciferase reporter cells, One-Glo luminescence, 24 h; max activation: hits give high values; note: nearly all actives have a fitted effect of over 20% in size
Outline: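 Cell-based rPXR luciferase reporter assay, 2,000 cells per well, rested 5hr at 37 C before compound addition in DMSO, then 24 hr at 37 C. One-Glo reagent was added and luminescence read after 30 min at room temperature.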

[17] = molecular target: Nuclear receptor subfamily 1 group I member 2 (Homo sapiens) (UniProt O75469); test: Human pregnane X receptor (PXR) small molecule agonists, qHTS assay (AID 1346982); note: nearly all actives have a fitted effect of over 35% in size; note: potency is the fitted concentration of half-maximal effect
Outline: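 Agonist mode: luminescence from ONE-Glo after 24 h compound exposure at 37C in HepG2 cells carrying hPXR-responsive CYP3A4 luciferase, plated in charcoal-stripped serum medium 5 h beforehand.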
% is set by controls: 0 for no effect and ±100 for the full control effect.

Thyrotropin-releasing hormone receptor (Homo sapiens), sequence (P34981 whole entry, looked up): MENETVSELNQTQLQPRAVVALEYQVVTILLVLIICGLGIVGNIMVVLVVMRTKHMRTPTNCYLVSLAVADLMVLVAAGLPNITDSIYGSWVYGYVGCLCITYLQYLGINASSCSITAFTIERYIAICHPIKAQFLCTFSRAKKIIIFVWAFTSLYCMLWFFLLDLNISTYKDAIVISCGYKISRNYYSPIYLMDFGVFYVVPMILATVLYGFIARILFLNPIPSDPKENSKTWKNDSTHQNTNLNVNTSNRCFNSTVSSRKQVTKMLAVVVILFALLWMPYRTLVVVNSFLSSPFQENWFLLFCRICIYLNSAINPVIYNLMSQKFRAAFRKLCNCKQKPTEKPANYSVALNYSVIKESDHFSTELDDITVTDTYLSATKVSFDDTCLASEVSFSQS
Nuclear receptor subfamily 1 group I member 2 (Homo sapiens), sequence (O75469 whole entry, looked up): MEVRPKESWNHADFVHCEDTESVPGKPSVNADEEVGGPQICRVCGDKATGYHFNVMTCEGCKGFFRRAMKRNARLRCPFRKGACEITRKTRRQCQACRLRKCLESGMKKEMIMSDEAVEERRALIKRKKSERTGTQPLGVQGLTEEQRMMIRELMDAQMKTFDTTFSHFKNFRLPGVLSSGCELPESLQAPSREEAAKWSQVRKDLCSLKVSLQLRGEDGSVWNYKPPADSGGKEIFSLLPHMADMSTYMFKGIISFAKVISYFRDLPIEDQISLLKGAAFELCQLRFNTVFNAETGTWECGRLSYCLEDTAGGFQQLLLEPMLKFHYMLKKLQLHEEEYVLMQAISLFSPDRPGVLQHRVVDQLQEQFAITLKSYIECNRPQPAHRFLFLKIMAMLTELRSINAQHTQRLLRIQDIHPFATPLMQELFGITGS
Cytochrome P450 2C19 (Homo sapiens), sequence (P33261 whole entry, looked up): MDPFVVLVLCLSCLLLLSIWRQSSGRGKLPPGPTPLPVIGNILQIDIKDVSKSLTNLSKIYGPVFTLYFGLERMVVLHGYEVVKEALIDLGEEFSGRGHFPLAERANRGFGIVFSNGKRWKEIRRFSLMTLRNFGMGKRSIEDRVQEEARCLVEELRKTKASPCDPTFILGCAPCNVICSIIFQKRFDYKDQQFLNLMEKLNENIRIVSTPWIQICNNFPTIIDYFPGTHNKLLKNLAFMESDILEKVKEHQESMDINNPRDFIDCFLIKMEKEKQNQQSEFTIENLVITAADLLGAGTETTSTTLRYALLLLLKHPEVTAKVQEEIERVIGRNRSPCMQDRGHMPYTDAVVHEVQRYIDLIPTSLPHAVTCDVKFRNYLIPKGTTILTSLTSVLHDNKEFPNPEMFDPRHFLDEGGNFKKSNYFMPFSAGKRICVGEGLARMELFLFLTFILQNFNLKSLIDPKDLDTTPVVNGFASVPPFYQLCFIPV
Progesterone receptor (Homo sapiens), sequence (P06401 whole entry, looked up): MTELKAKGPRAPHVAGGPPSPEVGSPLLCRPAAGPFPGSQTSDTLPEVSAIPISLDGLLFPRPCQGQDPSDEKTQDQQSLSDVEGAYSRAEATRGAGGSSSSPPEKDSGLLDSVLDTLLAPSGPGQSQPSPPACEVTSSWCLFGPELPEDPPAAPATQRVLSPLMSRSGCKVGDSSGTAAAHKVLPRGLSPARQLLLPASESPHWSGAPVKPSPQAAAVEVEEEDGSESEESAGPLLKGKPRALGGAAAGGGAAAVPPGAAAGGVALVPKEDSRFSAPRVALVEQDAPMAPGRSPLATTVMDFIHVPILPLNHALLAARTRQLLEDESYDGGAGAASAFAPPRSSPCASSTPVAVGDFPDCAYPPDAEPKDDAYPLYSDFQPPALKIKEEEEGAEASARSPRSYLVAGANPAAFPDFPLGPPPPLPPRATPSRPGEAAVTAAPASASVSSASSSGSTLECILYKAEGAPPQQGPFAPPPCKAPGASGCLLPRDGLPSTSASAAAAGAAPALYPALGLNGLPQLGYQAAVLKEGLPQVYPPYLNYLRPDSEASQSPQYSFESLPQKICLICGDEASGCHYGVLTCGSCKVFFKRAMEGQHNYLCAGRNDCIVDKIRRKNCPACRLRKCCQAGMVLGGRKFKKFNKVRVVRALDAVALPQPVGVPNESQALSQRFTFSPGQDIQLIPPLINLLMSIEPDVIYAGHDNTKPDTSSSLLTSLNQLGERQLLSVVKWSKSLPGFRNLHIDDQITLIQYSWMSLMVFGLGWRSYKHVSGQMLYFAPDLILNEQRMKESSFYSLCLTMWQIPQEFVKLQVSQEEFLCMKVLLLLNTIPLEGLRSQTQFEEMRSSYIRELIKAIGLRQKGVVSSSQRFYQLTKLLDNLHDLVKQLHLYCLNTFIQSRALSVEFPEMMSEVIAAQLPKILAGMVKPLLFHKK
Cytochrome P450 2D6 (Homo sapiens), sequence (P10635 whole entry, looked up): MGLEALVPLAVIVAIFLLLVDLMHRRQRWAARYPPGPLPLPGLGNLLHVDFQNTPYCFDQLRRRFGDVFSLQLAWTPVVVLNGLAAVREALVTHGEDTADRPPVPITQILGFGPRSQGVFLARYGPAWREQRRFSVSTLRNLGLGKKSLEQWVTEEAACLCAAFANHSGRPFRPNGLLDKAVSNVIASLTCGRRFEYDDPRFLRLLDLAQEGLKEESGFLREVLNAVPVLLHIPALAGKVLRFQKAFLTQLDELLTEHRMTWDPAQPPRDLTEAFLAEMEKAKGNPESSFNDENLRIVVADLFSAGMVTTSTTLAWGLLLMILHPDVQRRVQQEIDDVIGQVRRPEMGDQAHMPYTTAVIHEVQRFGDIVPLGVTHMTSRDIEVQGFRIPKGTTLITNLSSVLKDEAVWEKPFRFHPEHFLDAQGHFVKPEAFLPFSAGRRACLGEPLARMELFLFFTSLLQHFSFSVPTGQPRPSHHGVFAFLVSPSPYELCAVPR
Nuclear receptor subfamily 1 group I member 2 (Rattus norvegicus), sequence (Q9R1A7 whole entry, looked up): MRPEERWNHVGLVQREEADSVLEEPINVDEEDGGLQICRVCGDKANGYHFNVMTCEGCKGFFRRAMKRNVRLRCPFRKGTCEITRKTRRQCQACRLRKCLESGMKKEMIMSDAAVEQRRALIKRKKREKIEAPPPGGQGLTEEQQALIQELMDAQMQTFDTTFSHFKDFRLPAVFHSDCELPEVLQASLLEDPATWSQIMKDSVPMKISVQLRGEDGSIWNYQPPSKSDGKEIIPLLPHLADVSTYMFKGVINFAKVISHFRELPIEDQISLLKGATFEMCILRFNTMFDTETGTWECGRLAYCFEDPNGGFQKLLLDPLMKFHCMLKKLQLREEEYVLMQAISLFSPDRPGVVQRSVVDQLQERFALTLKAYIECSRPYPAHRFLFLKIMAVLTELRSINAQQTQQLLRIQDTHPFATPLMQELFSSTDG

CNC(=O)CN(CCN(CCN(CC(=O)[O-])CC(=O)NC)CC(=O)[O-])CC(=O)[O-].O.[Gd+3]
inactive: Potency [1] | Potency [2] | Potency [3] | Potency [4] | outcome [5] | Potency [6] | outcome [7] | Potency [8] | Potency [9] | Potency [10] | Potency [11] | Potency [12] | Potency [13] | Potency [14] | Potency [15]

CCCCc1ncc(/C=C(\Cc2cccs2)C(=O)O)n1Cc1ccc(C(=O)O)cc1
inactive: Potency [1] | Potency [2] | Potency [3] | Potency [4] | outcome [5] | outcome [7] | Potency [8] | Potency [10] | Potency [11] | Potency [12] | Potency [13] | max activation [16] -2.02% | Potency [14] | Potency [15]

C=C(C)C(=O)OCCO
inactive: Potency [1] | Potency [2] | Potency [3] | Potency [4] | outcome [5] | Potency [6] | outcome [7] | Potency [8] | Potency [9] | Potency [10] | Potency [11] | Potency [12] | Potency [13] | Potency [14]

Cc1oc2c(NC(=O)c3c(Cl)cccc3Cl)cccc2c1C(C)(C)O
inactive: Potency [2] | Potency [4] | outcome [5] | Potency [6] | outcome [7] | Potency [8] | Potency [10] | Potency [12] | Potency [14] | Potency [15]
active: Potency [1] 24.3 µM | Potency [11] 61.1 µM | Potency [17] 1.09 µM

CCCCCCCC/C=C\CCCCCCCC(=O)OCC
inactive: Potency [1] | Potency [2] | Potency [4] | outcome [5] | Potency [6] | outcome [7] | Potency [8] | Potency [9] | Potency [10] | Potency [11] | Potency [12] | Potency [13] | Potency [17] | Potency [14]

CN(C)c1ccc(/C=C/c2ccc([N+](=O)[O-])cc2)cc1
inactive: activity change, negative = inhibition [1] -17.2% [at 8.39 µM] | activity change, negative = cytotoxicity [2] -5% [at 8.39 µM] | activity change, negative = cytotoxicity [3] -0.149% [at 8.39 µM] | viability change, negative = cytotoxic [4] -3.22% [at 6.97 µM] | activity change, negative = cytotoxicity [5] 8.79% [at 6.97 µM] | activation [6] -9.78% [at 6.97 µM] | activity, negative = inhibition [7] -0.61% [at 4.65 µM] | activation [8] 0.993% [at 5.23 µM] | activity change, negative = cytotoxicity [9] -0.583% [at 8.39 µM] | caspase activation [10] 0.696% [at 8.39 µM] | caspase-3/7 activation [12] -2.91% [at 8.39 µM] | activity change, negative = cytotoxicity [13] 14.3% [at 8.39 µM] | activity change, negative = inhibition [15] 15.9% [at 10.5 µM]

CC1=CC=C(C(C)C)CC1
inactive: Potency [1] | Potency [2] | Potency [3] | Potency [4] | outcome [5] | Potency [6] | Potency [9] | Potency [10] | Potency [11] | Potency [12] | Potency [13] | Potency [17] | Potency [14]
active: Potency [15] 35.6 µM

CCO[C@H](Cc1ccc(OCCc2ccc(OS(C)(=O)=O)cc2)cc1)C(=O)O
inactive: Potency [1] | Potency [3] | Potency [4] | outcome [5] | Potency [6] | Potency [9] | Potency [10] | Potency [11] | Potency [12] | Potency [13] | Potency [14] | Potency [15]

— PubChem BioAssay (Tox21)
